Measurements: PubChem BioAssay AID588773 (The Scripps Research Institute Molecular Screening Center, 2011)
Active and inactive are the calls of the source.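 Rule for the calls: active = inhibition of plasma PAF acetylhydrolase at a set limit or more at 0.1 µM, with tenfold selectivity over all off-targets; inactive = inhibition below the limit or weaker selectivity.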

Test: pPAFAH inhibition and serine hydrolase selectivity, late-stage follow-up, selectivity assay for pPAFAH inhibitor project, biochemical, gel-based, FP-Rh fluorescence, mouse, HTS hit compounds (AID 588773)
Details: gel-based competitive ABPP, proteome, MW 32 kDa protein, at 10 µM

| Structure (SMILES) | outcome |
| --- | --- |
| CN(C)C(=O)Oc1noc2cc(Cl)ccc12 | inactive |
| O=C(Oc1ccc([N+](=O)[O-])cc1)N1CCC(N2CCCCC2)CC1 | inactive |
